The source of these data is PubChem BioAssay (Tox21).

“And” between values parts separate entries of the source, which are not always exact repeats. Identical values can stand only once. Inconclusive results are not listed. Where a call stands in place of a potency, no number is given. Unmarked numbers belong to inactive results. The source made the active and inactive calls. The call rests on the fitted dose curve; in most records, active means well fitted curve in the direction sought with a large enough effect in the repeat runs; inconclusive means weak or mixed curves; inactive means no such curve, though single readings can be large; an effect the other way counts as inactive or inconclusive.
Further: nearly all actives have a fitted effect of over 50% in size.

Chain of Cytochrome P450 1A2 (Homo sapiens) (P05177 whole entry, looked up): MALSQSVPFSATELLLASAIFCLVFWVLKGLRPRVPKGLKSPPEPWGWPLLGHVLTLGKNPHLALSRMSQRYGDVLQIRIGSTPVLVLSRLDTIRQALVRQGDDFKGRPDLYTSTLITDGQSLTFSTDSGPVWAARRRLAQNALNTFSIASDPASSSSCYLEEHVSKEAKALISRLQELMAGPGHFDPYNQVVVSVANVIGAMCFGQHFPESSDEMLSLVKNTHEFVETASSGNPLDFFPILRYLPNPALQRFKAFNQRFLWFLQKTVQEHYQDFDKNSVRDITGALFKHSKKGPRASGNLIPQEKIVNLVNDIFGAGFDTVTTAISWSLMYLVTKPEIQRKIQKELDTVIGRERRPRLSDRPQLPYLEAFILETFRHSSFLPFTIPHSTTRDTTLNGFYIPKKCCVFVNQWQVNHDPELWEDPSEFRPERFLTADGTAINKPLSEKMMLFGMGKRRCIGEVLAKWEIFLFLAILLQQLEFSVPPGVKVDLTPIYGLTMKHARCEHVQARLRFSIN
Chain of Cytochrome P450 3A4 (Homo sapiens) (P08684 whole entry, looked up): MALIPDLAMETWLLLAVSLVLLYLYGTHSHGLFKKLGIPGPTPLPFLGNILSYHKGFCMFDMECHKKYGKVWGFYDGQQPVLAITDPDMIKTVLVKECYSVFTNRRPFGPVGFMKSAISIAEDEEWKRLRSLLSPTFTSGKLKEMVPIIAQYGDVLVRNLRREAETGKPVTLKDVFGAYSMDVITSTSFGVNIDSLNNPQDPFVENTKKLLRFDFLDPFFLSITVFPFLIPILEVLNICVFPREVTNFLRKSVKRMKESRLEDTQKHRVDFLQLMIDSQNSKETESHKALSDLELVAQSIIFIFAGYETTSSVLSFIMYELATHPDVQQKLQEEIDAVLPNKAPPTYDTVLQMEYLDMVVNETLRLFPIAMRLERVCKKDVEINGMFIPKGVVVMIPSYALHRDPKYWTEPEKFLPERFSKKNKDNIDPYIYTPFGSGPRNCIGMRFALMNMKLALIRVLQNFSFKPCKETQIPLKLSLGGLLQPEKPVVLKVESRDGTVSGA

The first assay addresses Cytochrome P450 1A2 (Homo sapiens) (UniProt P05177). The experiment in a line: Cytochrome P450 Family 1 Subfamily A Member 2 (CYP1A2) small molecule antagonists: luciferase reporter qHTS assay (AID 1671199). Further: potency means the concentration at half of the fitted maximal effect. The settings on record: P450-Glo CYP1A2 enzyme, luciferin luminescence, 1 h; series mostly up to 53 µM. Summed up: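 Inhibition of CYP1A2 conversion of proluciferin to luciferin, detected by luminescence. Reaction run 1 h at room temperature with NADPH regeneration after brief compound preincubation.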
Background: In a reporter assay the amount or activity of a reporter protein is the signal.
Consider `OC1CCCCC1c1ccccc1` (configuration not stated), for which the Potency result was “inactive”.

As to `COC(C)(C)CCCC(C)CC=O` (configuration not stated), the Potency result is “inactive”.

Take `CC(=O)Nc1c(I)cc(I)c(C(=O)O)c1I`: the Potency is 24.5 µM (active).

In the case of `Nc1ccccc1S(=O)(=O)O`, the Potency result was “inactive”.

As to `COc1ccc2c(c1)c(CC(=O)OCC(=O)O)c(C)n2C(=O)c1ccc(Cl)cc1`, the Potency result is “inactive”.

Consider `C=COCC1CCC(CO)CC1` (configuration not stated), for which the Potency result is “inactive”.

In the case of `CC(=O)OCC(=O)[C@@]1(O)CCC2C3CCC4=CC(=O)CC[C@]4(C)C3[C@@H](O)C[C@@]21C` (some centres not stated), the Potency result is “inactive”.

`N=C(N)c1ccc(OCCCOc2ccc(C(=N)N)cc2)cc1`: the Potency entry was “inactive”.

As for `Oc1ccc(C2CNCCc3c2cc(O)c(O)c3Cl)cc1` (configuration not stated), the Potency result is “inactive”.

Regarding `CN(C(=O)c1c(O)c2ccccc2n(C)c1=O)c1ccccc1`, the Potency result is “inactive”.

On to `C=C1CC[C@H]2C[C@@H]1C2(C)C`, for which the Potency result is “inactive”.

For `O=C(O)Cc1ccc(CCNS(=O)(=O)c2ccc(Cl)cc2)cc1`, the Potency result is “inactive”.

Turning to `C[C@](N)(Cc1ccc(O)cc1)C(=O)O`, the activity change, negative = inhibition is 0.454% [at 10.5 µM].

For the compound `O=C(O)COc1nn(Cc2ccccc2)c2ccccc12`, the Potency entry is “inactive”.

Take `CCc1cccc2c(CCO)c[nH]c12`: the Potency was 7.76 µM (active).

As for `O=C1CCCCCCCCCCCN1`, the Potency is 70.9 µM (active).

As to `CC(=O)c1ccccc1O`, the Potency entry was “inactive”.

Regarding `Nc1c[n+](N2CCOCC2)no1`, the Potency entry is “inactive”.

With `Cc1ccc(C#N)cc1`, the Potency entry is “inactive”.

Take `Nc1ccc(S(=O)(=O)Nc2ccnn2-c2ccccc2)cc1`: the Potency entry was “inactive”.

As to `NC(=O)c1ccc([N+](=O)[O-])cc1`, the Potency was 39.8 µM (active).

As to `CCCCNC(=O)NCCCC`, the Potency is 35.6 µM (active).

For `O=C(c1ccccc1)C1CCCCC1`, the Potency was 44.8 µM (active).

Take `CC(=O)OCC(=O)[C@@]1(O)CC[C@H]2[C@@H]3CCC4=CC(=O)CC[C@]4(C)[C@H]3C(=O)C[C@@]21C`: the Potency entry is “inactive”.

For the next assay, the target named is Voltage-gated inwardly rectifying potassium channel KCNH2 (Homo sapiens) (UniProt Q12809). Put plainly: Human Ether-a-go-go-Related Gene (hERG) channel small molecule antagonists: fluorescence cell-based qHTS assay (AID 1671200).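 Further: hERG-expressing U2OS cells given a thallium stimulus after FluxOR II dye loading.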 Particulars: hERG-U2OS cells, FluxOR thallium flux fluorescence; series mostly up to 76.8 µM. Summed up: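 hERG-U2OS cells plated overnight at 37 C, loaded with FluxOR II dye 1 h at RT in dark; after 10 min, thallium stimulus added. Fluorescence (480/540 nm) read kinetically for 2 min at 1 s intervals.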
Chain of Voltage-gated inwardly rectifying potassium channel KCNH2 (Homo sapiens) (Q12809 whole entry, looked up): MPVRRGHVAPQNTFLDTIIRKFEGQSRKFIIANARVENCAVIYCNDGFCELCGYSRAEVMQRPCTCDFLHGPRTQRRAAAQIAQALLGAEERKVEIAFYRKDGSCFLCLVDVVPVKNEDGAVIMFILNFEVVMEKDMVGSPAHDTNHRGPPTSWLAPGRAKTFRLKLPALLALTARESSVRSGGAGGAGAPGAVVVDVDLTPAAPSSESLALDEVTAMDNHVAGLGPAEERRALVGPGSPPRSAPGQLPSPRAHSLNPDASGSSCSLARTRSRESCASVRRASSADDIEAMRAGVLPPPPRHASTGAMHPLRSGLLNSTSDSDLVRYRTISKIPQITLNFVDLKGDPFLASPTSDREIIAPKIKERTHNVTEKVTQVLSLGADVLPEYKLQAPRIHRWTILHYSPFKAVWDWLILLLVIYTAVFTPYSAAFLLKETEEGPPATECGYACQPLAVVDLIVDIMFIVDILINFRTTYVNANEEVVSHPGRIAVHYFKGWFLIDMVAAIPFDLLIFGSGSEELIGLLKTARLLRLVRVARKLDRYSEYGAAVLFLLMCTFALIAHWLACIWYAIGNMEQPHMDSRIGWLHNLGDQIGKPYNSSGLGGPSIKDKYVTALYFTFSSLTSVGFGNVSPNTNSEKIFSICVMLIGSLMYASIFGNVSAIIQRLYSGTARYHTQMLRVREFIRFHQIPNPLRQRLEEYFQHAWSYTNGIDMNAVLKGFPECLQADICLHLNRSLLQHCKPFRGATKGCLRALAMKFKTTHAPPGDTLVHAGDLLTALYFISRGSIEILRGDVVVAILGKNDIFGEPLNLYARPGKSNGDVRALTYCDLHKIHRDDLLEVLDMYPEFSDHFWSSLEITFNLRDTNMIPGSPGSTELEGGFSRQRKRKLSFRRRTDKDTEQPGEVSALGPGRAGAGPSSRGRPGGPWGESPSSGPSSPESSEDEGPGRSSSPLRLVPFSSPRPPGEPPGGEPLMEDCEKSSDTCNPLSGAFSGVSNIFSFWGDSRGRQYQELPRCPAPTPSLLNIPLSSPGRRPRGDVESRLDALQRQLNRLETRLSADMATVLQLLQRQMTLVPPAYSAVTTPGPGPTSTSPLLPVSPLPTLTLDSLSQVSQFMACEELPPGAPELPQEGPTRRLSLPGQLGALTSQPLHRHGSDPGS
In general terms: The hERG channel carries a current that helps repolarise heart muscle cells.
As for `OC1CCCCC1c1ccccc1` (configuration not stated), the Potency result is “inactive”.

As for `COC(C)(C)CCCC(C)CC=O` (configuration not stated), the Potency result is “inactive”.

As for `CCOC(=O)CC(C)=O`, the Potency entry was “inactive”.

Regarding `CC(=O)Nc1c(I)cc(I)c(C(=O)O)c1I`, the Potency result is “inactive”.

In the case of `C/C=C(\C)C#N`, the Potency result was “inactive”.

For `O=C1CCCC(=O)C1`, the Potency result was “inactive”.

Take `Nc1ccccc1S(=O)(=O)O`: the Potency result was “inactive”.

As for `COc1ccc2c(c1)c(CC(=O)OCC(=O)O)c(C)n2C(=O)c1ccc(Cl)cc1`, the Potency entry was “inactive”.

As to `C=COCC1CCC(CO)CC1` (configuration not stated), the Potency result is “inactive”.

As for `CC(=O)OCC(=O)[C@@]1(O)CCC2C3CCC4=CC(=O)CC[C@]4(C)C3[C@@H](O)C[C@@]21C` (some centres not stated), the Potency result was “inactive”.

Consider `Cc1c(O)cccc1O`, for which the Potency result was “inactive”.

Regarding `N=C(N)c1ccc(OCCCOc2ccc(C(=N)N)cc2)cc1`, the Potency entry is “inactive”.

For `COCCc1ccc(OCC(O)CNC(C)C)cc1` (configuration not stated), the Potency result is “inactive”.

For the compound `Oc1ccc(C2CNCCc3c2cc(O)c(O)c3Cl)cc1` (configuration not stated), the Potency result was “inactive”.

As to `CN(C(=O)c1c(O)c2ccccc2n(C)c1=O)c1ccccc1`, the Potency result was “inactive”.

`Brc1c(NC2=NCCN2)ccc2nccnc12`: the Potency entry was “inactive”.

On to `CCN(Cc1ccncc1)C(=O)C(CO)c1ccccc1` (configuration not stated), for which the Potency result was “inactive”.

In the case of `C=C1CC[C@H]2C[C@@H]1C2(C)C`, the Potency entry is “inactive”.

`O=C(O)Cc1ccc(CCNS(=O)(=O)c2ccc(Cl)cc2)cc1`: the Potency entry is “inactive”.

Consider `C[C@](N)(Cc1ccc(O)cc1)C(=O)O`, for which the activity change, negative = inhibition was 1.07% [at 6.97 µM].

In the case of `O=C(O)COc1nn(Cc2ccccc2)c2ccccc12`, the Potency entry is “inactive”.

Take `CCn1nc(C(=O)O)c(=O)c2cc3c(cc21)OCO3`: the Potency entry is “inactive”.

Consider `CCc1cccc2c(CCO)c[nH]c12`, for which the Potency result is “inactive”.

As to `O=C1CCCCCCCCCCCN1`, the Potency entry was “inactive”.

For `CC(=O)c1ccccc1O`, the Potency entry was “inactive”.

Consider `Nc1c[n+](N2CCOCC2)no1`, for which the Potency entry was “inactive”.

`NCCc1cnc[nH]1`: the Potency result was “inactive”.

Turning to `Cc1ccc(C#N)cc1`, the Potency entry was “inactive”.

As for `Nc1ccc(S(=O)(=O)Nc2ccnn2-c2ccccc2)cc1`, the activity change, negative = inhibition is 4.06% [at 15.8 µM].

For the compound `NC(=O)c1ccc([N+](=O)[O-])cc1`, the Potency result was “inactive”.

`Cc1cc(O)cc2c1O[C@](C)(CCC[C@H](C)CCC[C@H](C)CCCC(C)C)CC2`: the Potency entry is “inactive”.

For `CCCCNC(=O)NCCCC`, the Potency result was “inactive”.

As to `O=C(c1ccccc1)C1CCCCC1`, the Potency entry was “inactive”.

As for `CC(=O)OCC(=O)[C@@]1(O)CC[C@H]2[C@@H]3CCC4=CC(=O)CC[C@]4(C)[C@H]3C(=O)C[C@@]21C`, the Potency entry is “inactive”.

As for `CCCCC/C=C\CCC=O`, the Potency result is “inactive”.

The next assay deals with Cytochrome P450 3A4 (Homo sapiens) (UniProt P08684). The experiment in a line: Cytochrome P450 Family 3 Subfamily A Member 4 (CYP3A4) small molecule antagonists: luciferase reporter qHTS assay (AID 1671201). Further: potency means the concentration at half of the fitted maximal effect. The settings on record: P450-Glo CYP3A4 enzyme, luciferin luminescence, 1 h; series mostly up to 115 µM. Summed up:
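P450-Glo CYP3A4 luminescent assay: compounds preincubated 10 min at room temperature with enzyme and proluciferin substrate, NADPH regeneration added, 1 h room-temperature reaction, stopped with luciferin detection reagent; luminescence read after 20 min. Ketoconazole positive control.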
Consider `OC1CCCCC1c1ccccc1` (configuration not stated), for which the Potency entry is “inactive”.

With `COC(C)(C)CCCC(C)CC=O` (configuration not stated), the Potency entry is “inactive”.

`CC(=O)Nc1c(I)cc(I)c(C(=O)O)c1I`: the Potency result is “inactive”.

`C/C=C(\C)C#N`: the Potency result is “inactive”.

For `O=C1CCCC(=O)C1`, the Potency result is “inactive”.

For the compound `Nc1ccccc1S(=O)(=O)O`, the Potency result was “inactive”.

On to `COc1ccc2c(c1)c(CC(=O)OCC(=O)O)c(C)n2C(=O)c1ccc(Cl)cc1`, for which the Potency entry was “inactive”.

Turning to `C=COCC1CCC(CO)CC1` (configuration not stated), the Potency result was “inactive”.

For `CC(=O)OCC(=O)[C@@]1(O)CCC2C3CCC4=CC(=O)CC[C@]4(C)C3[C@@H](O)C[C@@]21C` (some centres not stated), the Potency entry was “inactive”.

As to `Cc1c(O)cccc1O`, the Potency was 32.5 µM (active).

Take `N=C(N)c1ccc(OCCCOc2ccc(C(=N)N)cc2)cc1`: the Potency result is “inactive”.

As to `Oc1ccc(C2CNCCc3c2cc(O)c(O)c3Cl)cc1` (configuration not stated), the Potency entry was “inactive”.

For `CN(C(=O)c1c(O)c2ccccc2n(C)c1=O)c1ccccc1`, the Potency entry is “inactive”.

Take `C=C1CC[C@H]2C[C@@H]1C2(C)C`: the Potency entry is “inactive”.

For the compound `O=C(O)Cc1ccc(CCNS(=O)(=O)c2ccc(Cl)cc2)cc1`, the Potency entry is “inactive”.

As for `C[C@](N)(Cc1ccc(O)cc1)C(=O)O`, the activity change, negative = inhibition is -20.3% [at 10.5 µM].

As for `O=C(O)COc1nn(Cc2ccccc2)c2ccccc12`, the Potency result was “inactive”.

Turning to `CCc1cccc2c(CCO)c[nH]c12`, the Potency entry is “inactive”.

Turning to `O=C1CCCCCCCCCCCN1`, the Potency was 3.55 µM (active) and 7.96 µM (active).

With `CC(=O)c1ccccc1O`, the Potency entry was “inactive”.

On to `Nc1c[n+](N2CCOCC2)no1`, for which the Potency entry was “inactive”.

Regarding `Cc1ccc(C#N)cc1`, the Potency entry is “inactive”.

For the compound `NC(=O)c1ccc([N+](=O)[O-])cc1`, the Potency result was “inactive”.

Regarding `Cc1cc(O)cc2c1O[C@](C)(CCC[C@H](C)CCC[C@H](C)CCCC(C)C)CC2`, the Potency entry is “inactive”.

On to `CCCCNC(=O)NCCCC`, for which the Potency result is “inactive”.

Consider `O=C(c1ccccc1)C1CCCCC1`, for which the Potency entry is “inactive”.

With `CC(=O)OCC(=O)[C@@]1(O)CC[C@H]2[C@@H]3CCC4=CC(=O)CC[C@]4(C)[C@H]3C(=O)C[C@@]21C`, the Potency result is “inactive”.

Regarding `CCCCC/C=C\CCC=O`, the Potency result was “inactive”.
